Assay [1] can be described thus: anti-His antibody binders, primary screen, artefact control for SMM control protein annotation, biochemical, small-molecule microarray, 635 nm fluorescence (AID 1128).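 Also: score merges feature fluorescence with signal-to-noise for each printed compound spot.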 As to conditions: anti-His Alexa647 antibody binding, higher = more signal.
Assay [2] deals with Human papillomavirus type 1a E7 protein (residues 1-88). Put plainly: HPV1a E7 small-molecule binders, primary screen, biochemical, small-molecule microarray, residues 1-88, 635 nm (AID 1129). As to conditions: small-molecule microarray binding, fluorescence 635 nm; higher = more signal.
In assay [3] the target is Focal adhesion kinase 1 (Homo sapiens) (UniProt Q05397). Put plainly: small-molecule microarray binders of FAK, primary screen, biochemical, 635/667 nm fluorescence, BSA, DTT (AID 1130).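 Also: composite of spot emission at 667 nm and signal to noise over triplicate slides.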 To be noted: PTK2 binding, 635 nm fluorescence, higher = more signal.
Sequence of Focal adhesion kinase 1 (Homo sapiens) (Q05397 whole entry, looked up): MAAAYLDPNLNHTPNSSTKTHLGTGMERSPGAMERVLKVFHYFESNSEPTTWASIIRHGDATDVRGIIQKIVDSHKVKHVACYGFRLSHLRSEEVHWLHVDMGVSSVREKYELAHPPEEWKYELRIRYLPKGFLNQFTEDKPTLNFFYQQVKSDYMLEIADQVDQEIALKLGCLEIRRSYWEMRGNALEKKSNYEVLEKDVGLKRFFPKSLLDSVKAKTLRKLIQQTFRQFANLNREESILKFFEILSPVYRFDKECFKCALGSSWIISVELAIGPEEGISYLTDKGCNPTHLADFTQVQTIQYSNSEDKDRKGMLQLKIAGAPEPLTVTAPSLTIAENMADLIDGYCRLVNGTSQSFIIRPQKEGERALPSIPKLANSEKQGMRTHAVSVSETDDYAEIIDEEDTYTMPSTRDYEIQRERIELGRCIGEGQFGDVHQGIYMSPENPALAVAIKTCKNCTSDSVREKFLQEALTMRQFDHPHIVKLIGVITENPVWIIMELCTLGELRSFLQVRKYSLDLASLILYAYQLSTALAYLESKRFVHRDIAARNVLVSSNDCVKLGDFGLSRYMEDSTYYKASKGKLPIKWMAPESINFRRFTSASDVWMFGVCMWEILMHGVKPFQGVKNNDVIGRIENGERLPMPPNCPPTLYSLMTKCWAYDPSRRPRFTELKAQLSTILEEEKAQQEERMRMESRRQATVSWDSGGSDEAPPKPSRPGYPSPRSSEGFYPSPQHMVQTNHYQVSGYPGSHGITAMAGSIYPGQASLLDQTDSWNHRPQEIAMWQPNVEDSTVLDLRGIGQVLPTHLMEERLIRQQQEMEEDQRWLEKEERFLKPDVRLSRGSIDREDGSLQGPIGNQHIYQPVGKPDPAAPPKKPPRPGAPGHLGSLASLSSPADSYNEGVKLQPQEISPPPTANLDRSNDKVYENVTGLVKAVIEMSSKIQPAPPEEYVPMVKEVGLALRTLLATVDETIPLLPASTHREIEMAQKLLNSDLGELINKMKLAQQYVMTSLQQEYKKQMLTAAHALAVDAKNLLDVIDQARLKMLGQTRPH
The subject of assay [4] is Fibrinogen (Alexa647-labelled). Nature of the assay: fibrinogen binders on compound microarrays, profiling panel, artefact control for SMM control-protein annotation, biochemical, small-molecule microarray, 635/667 nm fluorescence (AID 1131).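 Also: z-score merges 667 nm fluorescence with per-spot signal-to-noise over triplicate slides.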 As to conditions: fibrinogen-A647 binding fluorescence, higher = more signal.
In assay [5] the target is Follistatin (Homo sapiens) (UniProt P19883). Put plainly: follistatin binders on small-molecule microarrays, primary screen, biochemical, small-molecule microarray, 635/667 nm fluorescence (AID 1132). As to conditions: FST binding, 635 nm fluorescence, higher = more signal.
Sequence of Follistatin (Homo sapiens) (P19883 whole entry, looked up): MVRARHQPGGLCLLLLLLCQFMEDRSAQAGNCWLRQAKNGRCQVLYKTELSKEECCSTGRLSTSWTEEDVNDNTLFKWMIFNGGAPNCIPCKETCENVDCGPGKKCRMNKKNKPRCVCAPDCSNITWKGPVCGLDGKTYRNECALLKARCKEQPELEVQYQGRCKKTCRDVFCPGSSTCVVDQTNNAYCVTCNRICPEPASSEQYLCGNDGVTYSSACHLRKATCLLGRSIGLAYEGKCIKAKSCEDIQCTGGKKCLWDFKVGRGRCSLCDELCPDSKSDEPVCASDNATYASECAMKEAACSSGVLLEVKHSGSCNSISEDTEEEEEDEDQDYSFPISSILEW
Assay [6] addresses Fibroblast growth factor 2 (Homo sapiens) (UniProt P09038). Nature of the assay: FGF2 binders on small-molecule microarrays, primary screen, biochemical, small-molecule microarray, 635/667 nm fluorescence (AID 1133). To be noted: small-molecule microarray binding, FGF2, fluorescence 635/667; higher = more signal.
A short description of assay [7]: mitochondrial membrane potential change in A549 cells, profiling panel, cell-based, JC-1 fluorescence, basal, 24 h, 100 nL (AID 1138).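 Also: A549 lung adenocarcinoma cells under basal conditions with no added stimulus; test concentration not given here.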 As to conditions: higher = more signal.
In assay [8] the test system is Lefty1. Put plainly: Lefty1 binders on small-molecule microarrays, primary screen, biochemical, small-molecule microarray, 635/667 nm fluorescence (AID 1139). As to conditions: small-molecule microarray binding, fluorescence 635/667; higher = more signal.
In assay [9] the test system is wheat germ agglutinin (Triticum aestivum), Alexa647-labelled. Nature of the assay: wheat germ agglutinin binders on compound microarrays, profiling panel, artefact control for SMM control-protein annotation, biochemical, small-molecule microarray, 635/667 nm fluorescence (AID 1140).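 Also: score merges 667 nm feature emission with signal to noise over triplicate slides.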 As to conditions: WGA-A647 binding, 635 nm fluorescence, higher = more signal.
Assay [10] concerns the target Luciferin 4-monooxygenase (Photinus pyralis) (UniProt P08659). Nature of the assay: firefly luciferase enzyme inhibitors, primary screen, biochemical, luminescence, purified enzyme, 2006 set (AID 1141).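 Also: cell-free assay with purified firefly luciferase at 100 ng per well in PBS; test concentration not given here.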 To be noted: SteadyGlo luminescence, 30 min, higher = more signal, called active from +8 up or from −8 down.
Assay [11] deals with Wnt5a (protein binding on small-molecule microarray). Put plainly: Wnt5a binders on small-molecule microarray, primary screen, biophysical, 635/667 nm fluorescence (AID 1142).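 Also: fluorescence read at 667 nm with signal to noise per printed feature.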 As to conditions: 635 nm fluorescence, higher = more signal.
The nature of assay [12]: cell viability in Huh7 cells, primary screen, cytotoxicity control for HCV replication inhibitor project, CellTiter-Glo luminescence, basal, 48 h (AID 1143).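 Also: Huh7 hepatoma cells carrying a hepatitis C replication reporter with no stimulus; test concentration not given here.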 As to conditions: Huh7 HCV replicon, higher = more signal, called active from +8 up or from −8 down. (ATP-based viability assays read luminescence as a measure of living cells.)
A short description of assay [13]: P. aeruginosa biofilm formation inhibitors, primary screen, PAO1 strain, BacTiter-Glo luminescence, LB-PBS (AID 1144). As to conditions: 12 h, higher = more signal.
Assay [14] is described as follows: CREB reporter modulators without forskolin, primary screen, cell-based, PC12, CRE-LacZ reporter, unstimulated (AID 1145). To be noted: no forskolin, luminescence, 4.5 h, higher = more signal, called active from +8 up or from −8 down.
The nature of assay [15]: CREB reporter modulators under forskolin, primary screen, cell-based, PC12, CRE-LacZ reporter, forskolin-stimulated (AID 1146).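 Also: PC12 cells with 6xCRE LacZ reporter stimulated by forskolin 10 µM; beta-galactosidase reporter signal reflecting CREB driven transcription.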 To be noted: luminescence, 4.5 h, higher = more signal, called active from +8 up or from −8 down.
The target in assay [16] is Streptavidin (Streptomyces avidinii) (UniProt P22629). Put plainly: streptavidin binders on small-molecule microarray, primary screen, artefact control for SMM compound annotation, biophysical, 635/667 nm fluorescence (AID 1147).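 Also: signal reflects streptavidin binding to arrayed compounds as a control protein.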 As to conditions: streptavidin binding, higher = more signal.
Sequence of Streptavidin (Streptomyces avidinii) (P22629 whole entry, looked up): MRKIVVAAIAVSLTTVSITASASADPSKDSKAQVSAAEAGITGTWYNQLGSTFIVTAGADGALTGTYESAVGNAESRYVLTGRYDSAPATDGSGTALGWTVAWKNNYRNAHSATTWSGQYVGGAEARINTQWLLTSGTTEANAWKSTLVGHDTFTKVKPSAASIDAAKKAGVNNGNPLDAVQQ
The nature of assay [17]: small-molecule binders of probe aInhba, primary screen, biochemical, small-molecule microarray, 635/667 nm fluorescence (AID 1148).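 Also: score merges 667nm spot fluorescence with signal-to-noise for antibody binding to printed compounds.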 To be noted: higher = more signal.
Assay [18] has as its target Torsin-1A (Homo sapiens) (UniProt O14656). Nature of the assay: torsin A binders from cell lysate, primary screen, small-molecule microarray, wild-type, 635/667 nm (AID 1149). To be noted: COS7 hTOR1A-WT lysate, 635 nm fluorescence, higher = more signal.
Assay [19] shares this target. Nature of the assay: small-molecule binders of mutant TOR1A in lysate, primary screen, cell lysate, small-molecule microarray, COS7 lysate, 635/667 nm fluorescence (AID 1150).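 Also: score pools 667 nm emission and signal to noise measuring lysate protein binding.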 As to conditions: COS7 hTOR1A mutant lysate, 635 nm fluorescence, higher = more signal.
Assay [20] deals with Sonic hedgehog protein (Shh). Nature of the assay: small-molecule binders of Shh protein, primary screen, biochemical, small-molecule microarray, 635/667 nm fluorescence (AID 1151).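 Also: Shh protein binding to compounds spotted on small-molecule microarray slides; score combines spot fluorescence intensity with signal-to-noise across triplicate slides.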 To be noted: small-molecule microarray binding, 635 nm fluorescence; higher = more signal.

Molecules are shown by their SMILES. The source made the active and inactive calls. Unless noted, no rule for the calls is given here.

Sequence of Fibroblast growth factor 2 (Homo sapiens) (P09038 whole entry, looked up): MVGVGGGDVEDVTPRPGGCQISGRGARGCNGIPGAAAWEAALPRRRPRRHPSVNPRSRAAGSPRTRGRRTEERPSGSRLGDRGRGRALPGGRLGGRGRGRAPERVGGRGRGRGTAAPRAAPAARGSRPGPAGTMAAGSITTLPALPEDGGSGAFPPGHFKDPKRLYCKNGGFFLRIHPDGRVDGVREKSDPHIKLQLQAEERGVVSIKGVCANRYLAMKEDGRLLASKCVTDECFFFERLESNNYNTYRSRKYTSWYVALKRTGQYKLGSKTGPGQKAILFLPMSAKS
Sequence of Torsin-1A (Homo sapiens) (O14656 whole entry, looked up): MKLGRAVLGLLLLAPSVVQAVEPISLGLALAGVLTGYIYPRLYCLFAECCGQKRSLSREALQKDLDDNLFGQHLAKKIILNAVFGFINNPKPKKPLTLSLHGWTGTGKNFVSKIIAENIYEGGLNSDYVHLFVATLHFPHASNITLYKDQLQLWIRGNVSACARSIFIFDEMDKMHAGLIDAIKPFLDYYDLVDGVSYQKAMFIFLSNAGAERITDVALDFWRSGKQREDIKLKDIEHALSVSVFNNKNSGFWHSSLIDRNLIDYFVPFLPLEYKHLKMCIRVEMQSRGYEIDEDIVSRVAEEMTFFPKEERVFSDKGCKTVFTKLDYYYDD
Sequence of Luciferin 4-monooxygenase (Photinus pyralis) (P08659 whole entry, looked up): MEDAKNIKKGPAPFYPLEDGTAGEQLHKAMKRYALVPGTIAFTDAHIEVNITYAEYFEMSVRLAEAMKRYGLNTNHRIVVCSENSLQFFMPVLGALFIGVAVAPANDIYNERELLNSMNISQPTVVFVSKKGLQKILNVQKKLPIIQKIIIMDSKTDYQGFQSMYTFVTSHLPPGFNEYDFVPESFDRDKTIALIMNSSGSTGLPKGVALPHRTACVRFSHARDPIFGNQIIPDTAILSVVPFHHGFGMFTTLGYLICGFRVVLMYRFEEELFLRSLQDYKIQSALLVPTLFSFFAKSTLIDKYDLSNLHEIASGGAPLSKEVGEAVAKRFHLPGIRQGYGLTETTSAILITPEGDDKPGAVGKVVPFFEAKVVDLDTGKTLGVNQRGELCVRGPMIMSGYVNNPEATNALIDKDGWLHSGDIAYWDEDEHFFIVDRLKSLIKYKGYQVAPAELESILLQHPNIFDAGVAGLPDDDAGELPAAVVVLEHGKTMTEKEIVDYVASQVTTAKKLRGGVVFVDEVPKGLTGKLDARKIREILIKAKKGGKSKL

In the case of `COCCOC(=O)N1C(=O)[C@@]2(c3cc(C#CCNC(N)=O)ccc31)[C@H](C(=O)NC[C@H](O)c1ccccc1)[C@H]1C(=O)O[C@H](c3ccccc3)[C@H](c3ccccc3)N1[C@@H]2c1ccccc1OCCO`, the composite z-score in [1] amounted to 1.06; in [2], 0.769; in assay [3] it was 0.564; in [4], 0.762; in assay [5] it was 1.07; in [6], 0.73. In addition, the composite z-score in assay [8] is 0.946; in [9], 0.592; in assay [11] it was 0.8; in [16], -0.198; in assay [17], 0.801; in assay [18], 0.403. The composite z-score in [19] is 0.593; in [20], 1.08. The z-score in assay [7] was -1.08; in [10], -0.533 (inactive); in assay [12], -0.417 (inactive); in assay [13], -0.0351 (inactive); in [14] it was -0.199 (inactive); in [15] it was -0.972 (inactive).
Consider `C=CCNC(=O)[C@H]1[C@@H]2C(=O)O[C@@H](c3ccccc3)[C@@H](c3ccccc3)N2[C@@H](c2ccc(O)cc2)[C@]12C(=O)N(C(=O)OCCOC)c1ccc(C#CCNC(N)=O)cc12`, for which the composite z-score in assay [1] came to 1.05; in assay [2] it was 0.898; in assay [3] it was 0.0197; in assay [4], 0.0703; in assay [5], 1.44; in [6] it was 1.58. The composite z-score is 0.713 in assay [8]; 1.03 in assay [9]; 0.415 in assay [11]; -0.231 in assay [16]; 0.223 in assay [17]; 0.181 in assay [18]. Further, the composite z-score in [19] was -0.0483; in assay [20] it was 1.55. In addition, the z-score in assay [7] was -0.531; in assay [10], -0.0822 (inactive); in assay [12] it was 0.621 (inactive); in assay [13] it was 0.283 (inactive); in assay [14] it was 0.0736 (inactive); in assay [15], -0.036 (inactive).
On to `CC(C)c1ccc(NN2C(C(O)C(c3ccccc3)c3ccccc3)C=CC3C(=O)N(c4ccccc4)C(=O)C32)cc1` (stereo not given), for which the composite z-score stood at 0.49 in assay [1]; 1.2 in [2]; 0.496 in [3]; 0.975 in assay [4]; 1.13 in assay [5]; 0.388 in [6]. Besides, the composite z-score was 0.343 in [8]; 0.919 in assay [9]; 0.359 in [11]; 1.3 in assay [16]; 0.246 in assay [17]; 0.792 in assay [18]. Moreover, the figures for the composite z-score in [19] and in assay [20] were 0.936 and -0.0266, respectively. The z-score was -1.24 in [7]; -0.78 (inactive) in [10]; -0.29 (inactive) in assay [12]; -0.281 (inactive) in assay [13]; -0.322 (inactive) in [14]; 1.3 (inactive) in [15].
Turning to `C=CCOC(=O)[C@H]1[C@@H]2C(=O)O[C@@H](c3ccccc3)[C@@H](c3ccccc3)N2[C@@H](c2ccc(OCCOC(=O)[C@H]3C[C@H]4C(=O)N[C@@H](CC(C)C)C(=O)N4[C@H]3c3ccc(O)cc3)cc2)[C@]12C(=O)Nc1ccc(I)cc12`, the composite z-score in assay [1] was determined as 0.756; in assay [2], 0.937; in assay [3], 0.798; in assay [4], 0.839; in assay [5], 1.19; in [6], 1.55. For the same compound, the composite z-score in [8] was 1.54; in assay [9] it was 0.739; in assay [11] it was 0.931; in assay [16] it was 0.335; in assay [17], -0.0695; in [18] it was 1.45. Besides, the composite z-score in [19] stood at 1.45; in [20], 2.31. For the same compound, the z-score in [7] is -1.29; in assay [10] it was -2.02 (inactive); in assay [12] it was -0.289 (inactive); in assay [13], -0.829 (inactive); in [14], -0.122 (inactive); in [15], 0.535 (inactive).

For the origin of these results see PubChem BioAssay.
